Whole data set: some 25,000 sequences, median “ln(normalized median fluorescence intensity)” near 6.7, cut for the highest 2% near 10. The sample holds the highest values, similar sequences and a random draw of the others, so the mix is not that of the screen.
test system: PfHDP1 homeodomain (GST-tagged); test: gcPBM binding intensity (ln(normalized median fluorescence intensity)); higher = stronger DNA binding
Outline: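 Using an Agilent 4 × 180k array, primer-extended double-stranded 36-bp intergenic genomic probes and negative controls were exposed for 1 h to GST-fused P. falciparum DNA-binding domains expressed in E. coli. Binding was carried out in 1× PBS with 1% milk, 0.2 mg/ml BSA, 0.5% salmon testes DNA and 0.03% Triton X-100, and protein was detected with Alexa488 anti-GST antibody and a 488 nm scan. Binding intensity is the highest Masliner-normalised natural-log median intensity across replicate spots of either probe orientation.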

Q: Which “gcPBM binding intensity (ln)” value does the source give for TAATATAATGATGCAGTGCATATGTTAAAATGAAAA here?
A: The value was 8.68.

Q: With “GAACAATATATTTGCACACAAAAAATATATATTTAT [CACACA_site3317]” as the sequence, how does the “gcPBM binding intensity (ln)” value read?
A: The value was 10.7.

Q: With “TCTTTAACAAGTTAAACACACATACCTATATACATA [CACACA_site7237]” as the sequence, how does the “gcPBM binding intensity (ln)” value read?
A: The value was 6.47.

Q: Which “gcPBM binding intensity (ln)” value does the source give for TTGTTGTGTATTATCGTGCACATAATATAAAAGATT here?
A: The value was 10.5.

Q: For “AAAAGATAATTATGCACACACACACCCCCACCCAAC [CACACA_site2570]”, which “gcPBM binding intensity (ln)” value is on record?
A: The value was 10.5.

Q: Which “gcPBM binding intensity (ln)” value does the source give for “AGGTGCAAAAATAAAACATGCAAAAATAAAAATGAA [TGCATGCA_site502]” here?
A: The value was 10.7.

Q: With “TTTTTGATGAAATATTATTTTCCTGACTTGGATTAA [CACACA_negctrl_site148]” as the sequence, how does the “gcPBM binding intensity (ln)” value read?
A: The value was 6.27.

Q: TATAAATGTATACAAGTGCATATTATTCACACATAA was tested. Which “gcPBM binding intensity (ln)” value did it give?
A: Its value is 8.59.

Q: With “TAATATATCTATAATACACACTATTCTAATCACATA [CACACA_site6731]” as the sequence, how does the “gcPBM binding intensity (ln)” value read?
A: The value was 6.49.

Q: With “TTCTATTTTATATGTGCACACATATACACCCACAAA [CACACA_site1130]” as the sequence, how does the “gcPBM binding intensity (ln)” value read?
A: The value was 10.9.

Q: With “TCGTATATGGATTTTGCACACAATTATAATTTAAAT [CACACA_site868]” as the sequence, how does the “gcPBM binding intensity (ln)” value read?
A: Its value is 10.8.

Q: For “CTATTTAAAATTTGAACACACATTATTTATTTTAAA [CACACA_site3114]”, which “gcPBM binding intensity (ln)” value is on record?
A: Its value is 6.41.

Q: How did the “gcPBM binding intensity (ln)” value turn out when TATATATATATATATGTGCACATTTATTGCCTTTGC was run?
A: Its value is 10.6.

Q: “GTATATTAATAAACATGTACACAATTTATTTATATT [XGTACX_site1012]” was tested. Which “gcPBM binding intensity (ln)” value did it give?
A: Its value is 6.6.

Q: ATAACAAAAATCCTTGTGCACTATTTTAATAGAGTC was tested. Which “gcPBM binding intensity (ln)” value did it give?
A: The value was 10.5.

Q: “ATATATATATATATTGCACACATATAAATATATATA [CACACA_site8167]” was tested. Which “gcPBM binding intensity (ln)” value did it give?
A: Its value is 10.9.

Q: How did the “gcPBM binding intensity (ln)” value turn out when “TTATTTACTTATTGCACACATATAAAATATATTTAT [CACACA_site3101]” was run?
A: Its value is 10.7.

Q: GAATAAATATTAAATGTGCACTTGAATAGATGTAAA was tested. Which “gcPBM binding intensity (ln)” value did it give?
A: Its value is 9.88.

Q: “ATATATGTAATAAATAGTACACACACACATATATAT [XGTACX_site2817]” was tested. Which “gcPBM binding intensity (ln)” value did it give?
A: Its value is 7.35.

Q: For “AAAAAAAAAAGAAACACACACATATATATATATAAT [CACACA_site5052]”, which “gcPBM binding intensity (ln)” value is on record?
A: Its value is 6.7.

Q: Which “gcPBM binding intensity (ln)” value does the source give for “ATTTTTTTTTGTGTATATAAATAAATAAATATATAT [GTGCAC_negctrl_site603]” here?
A: The value was 6.47.

Q: ATTACACATATAGTAGTGCAATAACTCCAAAAAAAA was tested. Which “gcPBM binding intensity (ln)” value did it give?
A: Its value is 9.55.

Q: With TATAAGGCAATAATAGTGCACTAAGATATATAATGA as the sequence, how does the “gcPBM binding intensity (ln)” value read?
A: The value was 10.7.

Q: For “TATAATATTCCTTTTTAACACACATATGAACAAATA [CACACA_site7932]”, which “gcPBM binding intensity (ln)” value is on record?
A: The value was 6.77.

Q: For “TTATGAAAATATTTTTTTCGTTTGATGTATATGTTT [CACACA_negctrl_site1556]”, which “gcPBM binding intensity (ln)” value is on record?
A: The value was 6.22.

Q: With “AACGGGTAATGCACAAAAAAAAAAAAATAAAATAAA [TGCATGCA_negctrl_site474]” as the sequence, how does the “gcPBM binding intensity (ln)” value read?
A: The value was 10.9.

Q: For “TTACACAAACAAATTATGGACACATAAGTAAAAGGA [CACACA_negctrl_site1622]”, which “gcPBM binding intensity (ln)” value is on record?
A: The value was 6.97.

Q: How did the “gcPBM binding intensity (ln)” value turn out when “CACAAAATAAATTAAACACACAACATCATATATGTA [CACACA_site846]” was run?
A: Its value is 6.57.

Q: For “AAAATTAAACTCACACCACACACAAAAAAAAAAAAA [CACACA_site8131]”, which “gcPBM binding intensity (ln)” value is on record?
A: Its value is 6.32.

Q: How did the “gcPBM binding intensity (ln)” value turn out when TTTAATTATTAAATGGTGCACTTGAAATATAAAAAT was run?
A: Its value is 10.1.

Q: How did the “gcPBM binding intensity (ln)” value turn out when “AAGAGAAATATATATTGTACAATAATTTTATTTGGT [XGTACX_site7642]” was run?
A: The value was 6.21.

Q: For “TTGAACCTGATAAATACACACAATATAGATTTTTTT [CACACA_site7091]”, which “gcPBM binding intensity (ln)” value is on record?
A: The value was 6.48.

Q: With ATATTTTATATAATAGTGCAAATAATATTAAATAAT as the sequence, how does the “gcPBM binding intensity (ln)” value read?
A: The value was 9.78.

Q: Which “gcPBM binding intensity (ln)” value does the source give for “CCTTTCCTTTTATAAGTGCATATAACAAATGTATAC [GTGCAC_site9872]” here?
A: The value was 8.03.

Q: For “TATATTATATATATATGTACATATGGCAAAACATTA [XGTACX_site7958]”, which “gcPBM binding intensity (ln)” value is on record?
A: The value was 7.12.

Q: “ATATAATTTATGTGCACACACTCCTATTTTTAGCTT [CACACA_site50]” was tested. Which “gcPBM binding intensity (ln)” value did it give?
A: Its value is 11.3.

Q: For “TACATAAAATATATCACACATATAATATATATATAT [CACACA_site5834]”, which “gcPBM binding intensity (ln)” value is on record?
A: The value was 8.54.

Q: With “ATAATTATTAAGAGAACATGCAAAATATATATGTTT [TGCATGCA_site503]” as the sequence, how does the “gcPBM binding intensity (ln)” value read?
A: The value was 6.68.

Q: Which “gcPBM binding intensity (ln)” value does the source give for TTTTTTTGTTAAAAGGTGCTAATATATATAAGTGCT here?
A: The value was 6.62.

Q: For “GATCAAAATTATAGAAGTACTTTATATAAATAAAAT [XGTACX_site8161]”, which “gcPBM binding intensity (ln)” value is on record?
A: Its value is 6.41.

Q: For “TATATGAAATATTATGCACACAATATATAATATGAT [CACACA_site936]”, which “gcPBM binding intensity (ln)” value is on record?
A: Its value is 10.2.

Q: “CTTACACCCATATATACACACATGTATATTTTATAT [CACACA_site4462]” was tested. Which “gcPBM binding intensity (ln)” value did it give?
A: Its value is 7.24.

Q: For “TATATATTATATATATGTACATATTGTTGTGTATAT [XGTACX_site767]”, which “gcPBM binding intensity (ln)” value is on record?
A: The value was 7.15.

Q: How did the “gcPBM binding intensity (ln)” value turn out when “AGTATATATTATATATATATATATATATTATATATG [TGCATGCA_negctrl_site99]” was run?
A: The value was 6.59.

Q: With “ATAAATACATATGTGTGTACACATTATATATATATA [XGTACX_site1486]” as the sequence, how does the “gcPBM binding intensity (ln)” value read?
A: The value was 9.17.

Q: With “TAATATGAATATATATGTACATACAATTTGTTATAT [XGTACX_site5815]” as the sequence, how does the “gcPBM binding intensity (ln)” value read?
A: The value was 6.55.

Q: Which “gcPBM binding intensity (ln)” value does the source give for “GATAATGAATGATGCACACTAAAAATATTCTACAAC [CACACA_site3622]” here?
A: Its value is 8.94.

Q: “ATACATCAAGGACACACACACACACCCACACCCACA [CACACA_site8013]” was tested. Which “gcPBM binding intensity (ln)” value did it give?
A: The value was 6.71.

Q: “GAGAAATGGGGACACACACACATATTATATATATAT [CACACA_site4943]” was tested. Which “gcPBM binding intensity (ln)” value did it give?
A: Its value is 8.53.

Q: How did the “gcPBM binding intensity (ln)” value turn out when “TTATAAAAAATTTTAGTGCATATATGATTTATATAT [GTGCAC_site9831]” was run?
A: Its value is 9.44.

Q: How did the “gcPBM binding intensity (ln)” value turn out when “TATACATATTTTATAGCACACAAATAATAATATGTA [CACACA_site8129]” was run?
A: The value was 6.63.

Q: Which “gcPBM binding intensity (ln)” value does the source give for TGTATTAAAAATTTGGTGCAACTTTTACATAATAAT here?
A: Its value is 10.8.

Q: For “CACTTAAAAAAAATACGTACACATATATATATATAT [XGTACX_site2054]”, which “gcPBM binding intensity (ln)” value is on record?
A: The value was 9.39.

Q: How did the “gcPBM binding intensity (ln)” value turn out when “ATAGTATATCAAAATTTGTAAATCATTCTCAATAAA [CACACA_negctrl_site430]” was run?
A: Its value is 5.94.

Q: Which “gcPBM binding intensity (ln)” value does the source give for “ATACGCACACATATATGTACATATTGTATATATATA [XGTACX_site3962]” here?
A: The value was 8.34.

Q: How did the “gcPBM binding intensity (ln)” value turn out when “CTTATATTAATTATTACACACATATTTATAAATGCA [CACACA_site6501]” was run?
A: The value was 6.66.

Q: How did the “gcPBM binding intensity (ln)” value turn out when “TAAGTAATAGTTTGTGCACACTCAAGTATATCATAT [CACACA_site4035]” was run?
A: Its value is 11.1.

Q: ATATATATTATGTGTGTGCACTTTTGTTATTATTAT was tested. Which “gcPBM binding intensity (ln)” value did it give?
A: The value was 9.03.

Q: How did the “gcPBM binding intensity (ln)” value turn out when AGGTATATATTACAAGTGCACTGTAAAATTAAAATT was run?
A: The value was 10.5.

Q: “TAATATAGAAAATGCATACACACTTTATATATATAT [CACACA_site911]” was tested. Which “gcPBM binding intensity (ln)” value did it give?
A: The value was 8.61.
